Test results published in PubChem BioAssay (EPA / NIEHS).
Active and inactive are the calls of the source. Rule for the calls: active = hit-call score of the fitted dose curve at least 0.9, where 1 is the maximum; inactive = score below 0.9.

Key:
Details in all cases: mRNA level, 48 h; actives raise or lower the signal
[1] = read-out: Pyruvate Dehydrogenase Kinase 4 (PDK4), PDK4 (gene 5166); assay: LTEA_HepaRG_PDK4: Life Technologies and Expression Analysis (LTEA) Assay for Pyruvate Dehydrogenase Kinase 4 (PDK4) using HepaRG (AID 2283525)
In short: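 Differentiated human HepaRG cells, pre-cultured 48 h, were exposed in duplicate for 48 h in serum-free induction medium to eight half-log concentrations up to 100 uM in 0.5% DMSO. PDK4 mRNA was quantified by qRT-PCR, normalized to ACTB, GAPDH and POLR2A, bidirectional fitting versus DMSO.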

[2] = read-out: NAD(P)H dehydrogenase [quinone] 1 (NQO1), NQO1 (gene 1728); assay: LTEA_HepaRG_NQO1: Life Technologies and Expression Analysis (LTEA) Assay for NAD(P)H dehydrogenase [quinone] 1 (NQO1) using HepaRG (AID 2283526)
In short: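 Human HepaRG hepatic cells received chemicals for 48 h in serum-free induction medium with 0.5% DMSO, up to 100 uM. Expression was assessed by TaqMan qRT-PCR against housekeeping controls and fitted bidirectionally against DMSO.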

[3] = read-out: Nuclear factor erythroid 2-related factor 2 (Homo sapiens) (UniProt Q16236); assay: LTEA_HepaRG_NFE2L2: Life Technologies and Expression Analysis (LTEA) Assay for Nuclear factor erythroid 2-related factor 2 (NFE2L2) Transcription Factor using HepaRG (AID 2283527)
In short: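 Differentiated human HepaRG cells in serum-free induction medium were exposed for 48 h to eight concentrations (top 100 uM, half-log dilutions, 0.5% DMSO), in duplicate. NFE2L2 mRNA was quantified by TaqMan qRT-PCR, normalized to ACTB, GAPDH and POLR2A, with bidirectional fitting versus DMSO.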

[4] = read-out: succinate dehydrogenase complex iron sulfur subunit B (SDHB), SDHB (gene 6390); assay: LTEA_HepaRG_SDHB: Life Technologies and Expression Analysis (LTEA) Assay for succinate dehydrogenase complex iron sulfur subunit B (SDHB) using HepaRG (AID 2283528)
In short: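 HepaRG, 48 h exposure, 8-pt half-log series from 100 uM in 0.5% DMSO, duplicates. Readout: SDHB mRNA by Fluidigm qRT-PCR vs housekeeping genes; bidirectional fit relative to DMSO.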

[5] = read-out: Signal transducer and activator of transcription 3 (Homo sapiens) (UniProt P40763); assay: LTEA_HepaRG_STAT3: Life Technologies and Expression Analysis (LTEA) Assay for Signal transducer and activator of transcription (STAT3) using HepaRG (AID 2283529)
In short: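 Differentiated human HepaRG cells in serum-free induction medium were exposed in duplicate for 48 h to eight half-log concentrations up to 100 uM in 0.5% DMSO. STAT3 mRNA was quantified by TaqMan qRT-PCR, normalized to ACTB, GAPDH and POLR2A, and fitted bidirectionally against DMSO.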

[6] = read-out: solute carrier (SLCO1B1), SLCO1B1 (gene 10599); assay: LTEA_HepaRG_SLCO1B1: Life Technologies and Expression Analysis (LTEA) Assay for solute carrier (SLCO1B1) using HepaRG (AID 2283530)
In short: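 SLCO1B1 transcript levels were quantified by TaqMan qRT-PCR using three housekeeping genes for normalization. This followed 48 h chemical exposure (100 uM top, half-log, 8 points, 0.5% DMSO) of HepaRG liver cells, with gain or loss fitted relative to DMSO.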

[7] = read-out: sulfotransferase 2A1 (SULT2A1), SULT2A1 (gene 6822); assay: LTEA_HepaRG_SULT2A1: Life Technologies and Expression Analysis (LTEA) Assay for sulfotransferase 2A1 (SULT2A1) using HepaRG (AID 2283531)
In short: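 Expression change of SULT2A1, by qRT-PCR with three housekeeping-gene normalization, was scored bidirectionally versus DMSO. Cells: differentiated HepaRG, dosed in duplicate for 48 h across 8 points, highest 100 µM, half-log dilution, 0.5% DMSO.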

[8] = read-out: Transforming Growth Factor (TGFA), TGFA (gene 7039); assay: LTEA_HepaRG_TGFA: Life Technologies and Expression Analysis (LTEA) Assay for Transforming Growth Factor (TGFA) using HepaRG (AID 2283532)
In short: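 Differentiated human HepaRG cells, plated 48 h then switched to serum-free induction medium, were exposed in duplicate for 48 h to 8-point half-log series from 100 uM in 0.5% DMSO. TGFA mRNA measured by qRT-PCR, normalized to ACTB/GAPDH/POLR2A, bidirectional fit versus DMSO.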

[9] = read-out: Transforming Growth Factor (TGFB1), TGFB1 (gene 7040); assay: LTEA_HepaRG_TGFB1: Life Technologies and Expression Analysis (LTEA) Assay for Transforming Growth Factor (TGFB1) Transporter using HepaRG (AID 2283533)
In short: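 TGFB1 transcript measured by qRT-PCR with normalisation to three housekeeping genes (ACTB, GAPDH, POLR2A); human HepaRG line treated in duplicate for 48 hr with an 8-point series topping at 100 uM, 0.5% DMSO vehicle, bidirectionally fitted.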

TIMP1, TIMP1 (gene 7076) = assay: LTEA_HepaRG_TIMP1: Life Technologies and Expression Analysis (LTEA) Assay for TIMP1 using HepaRG (AID 2283534)
In short: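 Bidirectional change in TIMP1 transcript versus 0.5% DMSO, measured by TaqMan qRT-PCR with three housekeeping genes for normalization. HepaRG human liver cells dosed 48 h in duplicate, top concentration 100 uM with half-log dilutions.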

Measured: AC50

Sequence of Nuclear factor erythroid 2-related factor 2 (Homo sapiens) (Q16236 whole entry, looked up): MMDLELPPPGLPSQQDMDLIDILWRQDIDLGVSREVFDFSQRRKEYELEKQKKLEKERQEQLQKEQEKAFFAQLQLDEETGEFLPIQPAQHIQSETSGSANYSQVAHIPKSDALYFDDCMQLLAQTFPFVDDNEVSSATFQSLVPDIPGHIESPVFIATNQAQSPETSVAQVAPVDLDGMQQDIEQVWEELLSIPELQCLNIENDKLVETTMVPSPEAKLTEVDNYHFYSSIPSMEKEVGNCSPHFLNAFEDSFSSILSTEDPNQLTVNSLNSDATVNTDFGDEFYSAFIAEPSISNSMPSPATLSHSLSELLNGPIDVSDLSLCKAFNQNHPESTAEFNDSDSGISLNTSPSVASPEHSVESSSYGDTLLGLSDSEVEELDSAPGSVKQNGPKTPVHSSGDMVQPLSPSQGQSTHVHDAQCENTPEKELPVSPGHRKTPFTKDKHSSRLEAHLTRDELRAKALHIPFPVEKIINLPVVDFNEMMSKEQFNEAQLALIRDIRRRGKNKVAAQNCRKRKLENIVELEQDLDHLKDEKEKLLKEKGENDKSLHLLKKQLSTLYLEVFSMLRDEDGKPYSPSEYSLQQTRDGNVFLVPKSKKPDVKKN
Sequence of Signal transducer and activator of transcription 3 (Homo sapiens) (P40763 whole entry, looked up): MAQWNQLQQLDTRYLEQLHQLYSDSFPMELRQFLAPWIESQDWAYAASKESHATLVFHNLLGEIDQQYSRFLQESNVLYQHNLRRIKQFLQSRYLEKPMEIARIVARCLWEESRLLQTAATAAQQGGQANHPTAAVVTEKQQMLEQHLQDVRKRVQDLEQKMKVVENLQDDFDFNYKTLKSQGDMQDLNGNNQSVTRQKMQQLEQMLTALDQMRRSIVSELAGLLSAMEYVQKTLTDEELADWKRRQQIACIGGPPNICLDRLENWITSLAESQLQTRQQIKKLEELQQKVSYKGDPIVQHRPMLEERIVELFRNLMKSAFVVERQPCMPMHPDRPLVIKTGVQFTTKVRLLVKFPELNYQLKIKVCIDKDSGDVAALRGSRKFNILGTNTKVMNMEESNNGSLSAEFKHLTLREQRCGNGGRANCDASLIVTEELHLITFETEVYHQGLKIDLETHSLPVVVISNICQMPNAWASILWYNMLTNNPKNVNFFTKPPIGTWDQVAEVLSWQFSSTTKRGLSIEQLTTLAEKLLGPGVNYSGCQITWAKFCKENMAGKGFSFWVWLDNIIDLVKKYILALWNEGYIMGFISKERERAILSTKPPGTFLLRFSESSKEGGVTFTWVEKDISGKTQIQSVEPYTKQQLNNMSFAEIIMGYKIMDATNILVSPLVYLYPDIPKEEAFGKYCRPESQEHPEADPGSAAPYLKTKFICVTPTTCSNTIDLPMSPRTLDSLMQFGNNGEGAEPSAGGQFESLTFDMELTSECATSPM

Cc1ccc(S(=O)(=O)NC(=O)NN2CCCCCC2)cc1
inactive: [1] | [2] | [3] | [4] | [5] | [6] | [7] | [8] | [9] | TIMP1, TIMP1 (gene 7076)

CCCCCCCCCCCCCCCCOS(=O)(=O)O
inactive: [2] | [3] | [5] | [6] | [7] | [8] | [9]
active: [1] 10.8 µM | TIMP1, TIMP1 (gene 7076) 0.351 µM

OC(Cn1cncn1)(Cn1cncn1)c1ccc(F)cc1F
inactive: [1] | [2] | [3] | [5] | [6] | [7] | [8] | [9] | TIMP1, TIMP1 (gene 7076)

CCCCCCCC/C=C\CCCCCCCC(=O)OC[C@@H](O)[C@H]1OC[C@H](O)[C@H]1O
inactive: [1] | [2] | [3] | [5] | [6] | [7] | [8] | [9] | TIMP1, TIMP1 (gene 7076)

Cc1nc(-c2ccccn2)ncc1C(=O)Nn1cc(C)c2cc(F)ccc21
inactive: [1] | [2] | [3] | [5] | [6] | [7] | [8] | [9] | TIMP1, TIMP1 (gene 7076)

NC(=O)NN=Cc1ccc([N+](=O)[O-])o1
active: [2] 11.4 µM | [8] 0.196 µM
inactive: [1] | [3] | [5] | [6] | [7] | [9] | TIMP1, TIMP1 (gene 7076)

Nc1ccn([C@@H]2O[C@H](CO)[C@@H](O)[C@@H]2O)c(=O)n1
inactive: [1] | [2] | [3] | [5] | [6] | [7] | [8] | [9] | TIMP1, TIMP1 (gene 7076)

O=C(O)c1ccc2c(c1)nc(C(=O)NC1CCN(C3CC3)CC1)n2Cc1cc(-c2ccc(Cl)s2)on1
inactive: [1] | [2] | [3] | [5] | [6] | [7] | [8] | [9] | TIMP1, TIMP1 (gene 7076)

O=C(O)[C@H](O)[C@@H](O)C(=O)O
inactive: [1] | [2] | [3] | [5] | [6] | [7] | [8] | [9] | TIMP1, TIMP1 (gene 7076)

CCCCOC(=O)c1ccccc1
inactive: [1] | [2] | [3] | [5] | [6] | [7] | [8] | [9] | TIMP1, TIMP1 (gene 7076)

O=S1(=O)CCCO1
inactive: [1] | [2] | [3] | [5] | [6] | [7] | [8] | [9] | TIMP1, TIMP1 (gene 7076)

c1ccc2c(c1)-c1cccc3c1c-2cc1ccccc13
inactive: [2] | [3] | [9]
active: [1] 8.2 µM | [5] 6.57 µM | [6] 13.7 µM | [7] 16.8 µM | [8] 7.13 µM | TIMP1, TIMP1 (gene 7076) 4.93 µM

CC(=O)c1ccccc1
inactive: [1] | [2] | [3] | [5] | [6] | [7] | [8] | [9] | TIMP1, TIMP1 (gene 7076)

CCCCCCCCCCCCCCO
inactive: [1] | [2] | [3] | [5] | [6] | [7] | [8] | [9] | TIMP1, TIMP1 (gene 7076)

CC[C@H](C)C(=O)O[C@H]1C[C@H](O)C=C2C=C[C@H](C)[C@H](CC[C@@H](O)C[C@@H](O)CC(=O)O)[C@H]21
inactive: [1] | [2] | [3] | [5] | [6] | [7] | [8] | [9] | TIMP1, TIMP1 (gene 7076)

CCCCCCCCN(C)C
inactive: [1] | [2] | [3] | [5] | [6] | [7] | [8] | [9] | TIMP1, TIMP1 (gene 7076)

O=C(O)c1cccc(C[C@@H]2COc3ccc(OCc4nc5cc(F)ccc5s4)cc3[C@@H]2O)c1
inactive: [1] | [2] | [3] | [5] | [7] | [8] | [9] | TIMP1, TIMP1 (gene 7076)
active: [6] 92.3 µM

OCc1ccccc1
inactive: [1] | [2] | [3] | [5] | [6] | [7] | [8] | [9] | TIMP1, TIMP1 (gene 7076)

CCCOc1ccc(S(=O)(=O)N2CCN(CC)CC2)cc1-c1nc2c(CC)n(Cc3ccccn3)nc2c(=O)[nH]1
inactive: [2] | [5] | [8] | TIMP1, TIMP1 (gene 7076)
active: [1] 31.3 µM | [3] 25 µM | [6] 50 µM | [7] 18.1 µM | [9] 26.3 µM

OC(CCl)CCl
inactive: [1] | [2] | [3] | [5] | [6] | [7] | [8] | [9] | TIMP1, TIMP1 (gene 7076)

CC(C)c1nnc2ccc(-c3ocnc3-c3cc(F)ccc3F)cn12
active: [6] 50 µM | [7] 94 µM
inactive: [1] | [2] | [4] | [5] | [8] | [9] | TIMP1, TIMP1 (gene 7076)

Cn1cc[nH]c1=S
inactive: [1] | [2] | [3] | [5] | [6] | [7] | [8] | [9] | TIMP1, TIMP1 (gene 7076)

CC1(C)C(=O)N(Cl)C(=O)N1Cl
inactive: [1] | [2] | [3] | [5] | [6] | [7] | [8] | [9] | TIMP1, TIMP1 (gene 7076)

O=c1[nH]cnc2c1ncn2[C@H]1CC[C@@H](CO)O1
inactive: [1] | [2] | [3] | [5] | [6] | [7] | [8] | [9] | TIMP1, TIMP1 (gene 7076)

CCCCCCCCCC
inactive: [1] | [2] | [3] | [5] | [6] | [7] | [8] | [9] | TIMP1, TIMP1 (gene 7076)

CCn1nc(C)c2c1C(=O)NCC(c1ccc(O)cc1)=N2
inactive: [1] | [2] | [3] | [5] | [6] | [7] | [8] | [9] | TIMP1, TIMP1 (gene 7076)

C[C@]12C=CC(=O)C=C1CC[C@H]1[C@@H]3C[C@@H](O)[C@](O)(C(=O)CO)[C@@]3(C)C[C@H](O)[C@@]12F
inactive: [1] | [2] | [3] | [5] | [6] | [7] | [8] | [9] | TIMP1, TIMP1 (gene 7076)

O=C1CN(N=Cc2ccc([N+](=O)[O-])o2)C(=O)N1
inactive: [2] | [5] | [6] | [7] | [8] | [9] | TIMP1, TIMP1 (gene 7076)
active: [1] 57.6 µM

CCCCN1C(=O)[C@@H]([C@H](O)C2CCCCC2)NC(=O)C12CCN(Cc1ccc(Oc3ccc(C(=O)O)cc3)cc1)CC2
active: [1] 2.61 µM | [2] 4.6 µM | [3] 2 µM | [5] 3.21 µM | [6] 1.92 µM | [7] 3.91 µM | [9] 0.34 µM
inactive: [8] | TIMP1, TIMP1 (gene 7076)

CCCCCOC(C)=O
inactive: [1] | [2] | [3] | [5] | [6] | [7] | [8] | [9] | TIMP1, TIMP1 (gene 7076)

CCc1ccc(O)c(C(C)(C)C)c1
inactive: [1] | [2] | [3] | [5] | [6] | [7] | [8] | [9] | TIMP1, TIMP1 (gene 7076)

CCCCCCCC1CCC(=O)O1 (stereo not drawn)
inactive: [1] | [2] | [5] | [6] | [7] | [8] | [9] | TIMP1, TIMP1 (gene 7076)

c1ccc(C(O[C@@H]2CCCN(CCc3ccc4c(c3)OCO4)C2)c2ccccc2)cc1
active: [1] 73.5 µM | [2] 78.9 µM | [3] 67.8 µM | [6] 86.5 µM | [7] 79.3 µM | [8] 77.1 µM | [9] 9.92 µM
inactive: [5] | TIMP1, TIMP1 (gene 7076)

COS(C)(=O)=O
inactive: [1] | [2] | [3] | [5] | [6] | [7] | [8] | [9] | TIMP1, TIMP1 (gene 7076)

CCOC(N)=O
inactive: [1] | [2] | [3] | [5] | [6] | [7] | [8] | [9] | TIMP1, TIMP1 (gene 7076)

Cc1ncc([C@@H](CCCCCCc2ccc3c(n2)NCCC3)CC(=O)O)cn1
active: [1] 0.317 µM
inactive: [2] | [3] | [5] | [6] | [7] | [8] | [9] | TIMP1, TIMP1 (gene 7076)
